Results on 35 compounds are retold here after PubChem BioAssay (Tox21).

Records with an inconclusive call do not appear. The source made the active and inactive calls. Unless noted, calls follow the shape of the full dose curve.

The nature of one test: qHTS assay to identify small molecule agonists of the NFkB signaling pathway - cell viability counter screen (AID 1159515). Also: nearly all actives have a fitted effect of over 55% in size. The conditions noted are these: NFkB-bla ME-180 viability, CellTiter-Glo luminescence, 5 h; series mostly up to 61 µM. The procedure, abridged:
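Plate 2,000 NFkB-bla ME-180 cells/well; incubate overnight. Add compounds, 5 hr at 37 C. Add FRET substrate, 1.5 hr RT. Add CellTiter-Glo, 30 min RT; read luminescence.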
In the case of `CS(=O)(=O)O`, the compound was called inactive.
In the case of `CCOC(C)(C)C`, the call was inactive.
Still for that read-out and setting: the entry for `O=Cc1cccc([N+](=O)[O-])c1` is “inactive”; for `N=C(N)c1ccc(OCCCOc2ccc(C(=N)N)cc2)cc1` it is “inactive”; for `NC(=O)COCCN1CCN(C(c2ccccc2)c2ccc(Cl)cc2)CC1` (stereo not given) it is “inactive”.
With `C/C=C(\C)C#N`, the compound was called inactive.
In the case of `CCCCCCOC(=O)CCCCC(=O)OCCCCCC`, the compound was called inactive.
Still for that read-out and setting: the entry for `C[C@@H]1CCN(C(=O)[C@H](CCCN=C(N)N)NS(=O)(=O)c2cccc3c2NC[C@H](C)C3)[C@@H](C(=O)O)C1` is “inactive”; for `CCc1nccnc1CC` it is “inactive”.
For `COC(C)(C)CCCC(C)CC=O` (stereo not given), the result was inactive.
Consider `CCCc1cc(C(N)=S)ccn1`, for which the compound was called inactive.
For the compound `O=C(O)CCCl`, the compound was classed as inactive.
With `O=C(O)c1ccccc1OP(=O)(O)O`, the compound was called inactive.
As to `Cn1cc(S(C)=O)c(=O)c2ccc(F)cc21` (stereo not given), the result was inactive.
On to `O=c1[nH]c(=O)n([C@H]2C[C@H](O)[C@@H](CO)O2)cc1I`, for which the call was inactive.
On to `CC(=O)Nc1ccc(S(N)(=O)=O)cc1`, for which the outcome was inactive.
For the compound `C=C(C)C(=O)OCCCCCCCC(C)C`, the result was inactive.
Same read-out and setting: the result for `CC(C)(CC(=O)O)C(=O)O` reads “inactive”; that for `CO[C@]12C[C@@H](COC(=O)c3cncc(Br)c3)CN(C)[C@@H]1Cc1cn(C)c3cccc2c13`, “inactive”.
Consider `CC(=O)CC(C)C`, for which the outcome was inactive.
Still for that read-out and setting: the entry for `O=[N+]([O-])c1ccc(F)cc1F` is “inactive”.
For the compound `Nc1c[n+](N2CCOCC2)no1`, the result was inactive.
Turning to `CC/C=C\CCOC(C)=O`, the outcome was inactive.
On to `COC(=O)NN`, for which the result was inactive.
In the case of `C1CN(CCOCCN2CCOCC2)CCO1`, the outcome was inactive.
For the compound `C[C@H]1C[C@@H](O)CC(C)(C)C1`, the outcome was inactive.
Turning to `C=CCCCCCCCCC=O`, the call was inactive.
Consider `CCCCCCCCCCCCN(CCCCCCCCCCCC)CCCCCCCCCCCC`, for which the compound was classed as inactive.
With `ClC(Cl)(Br)Br`, the outcome was inactive.
Take `N=C(N)c1ccc2cc(OC(=O)c3ccc(N=C(N)N)cc3)ccc2c1`: the compound was classed as inactive.
For `CCCCCCCCCCCCCCCCC`, the compound was classed as inactive.
Consider `CCOC(=O)c1c(C)n(C)c2ccc(O)cc12`, for which the outcome was inactive.
In the case of `Cc1cc2c(cc1S(N)(=O)=O)S(=O)(=O)CCC2`, the call was inactive.
Regarding `CCCCCCCCCCCC`, the compound was called inactive.
In the case of `CC(C)NC(=O)NC(C)C`, the outcome was inactive.

A short description of another test: qHTS assay to identify small molecule agonists of the endoplasmic reticulum stress response signaling pathway (AID 1159516; active = well fitted activation curve with a large enough effect in the signal ratio in the repeat runs, not every such curve was filed as active; the % refers to the signal ratio). The conditions noted are these: ESRE-bla HeLa, ER stress beta-lactamase reporter, 5 h; series mostly up to 61 µM. The method in brief:
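Beta-lactamase expression from the ER stress response element in HeLa reporter cells is quantified with the LiveBLAzer B/G FRET substrate, read at 405 nm excitation after 2 hr at room temperature, following 5 hr compound treatment at 37 C.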
Consider `CS(=O)(=O)O`, for which the call was inactive.
Take `CCOC(C)(C)C`: the compound was called inactive.
The same measure, in the same setting: the entry for `O=Cc1cccc([N+](=O)[O-])c1` is “inactive”; for `N=C(N)c1ccc(OCCCOc2ccc(C(=N)N)cc2)cc1` it is “inactive”.
Same read-out and setting: the result for `NC(=O)COCCN1CCN(C(c2ccccc2)c2ccc(Cl)cc2)CC1` (stereo not given) reads “inactive”; that for `C/C=C(\C)C#N`, “inactive”.
Turning to `CCCCCCOC(=O)CCCCC(=O)OCCCCCC`, the result was inactive.
For `C[C@@H]1CCN(C(=O)[C@H](CCCN=C(N)N)NS(=O)(=O)c2cccc3c2NC[C@H](C)C3)[C@@H](C(=O)O)C1`, the compound was called inactive.
In the case of `CCc1nccnc1CC`, the compound was classed as inactive.
With `COC(C)(C)CCCC(C)CC=O` (stereo not given), the call was inactive.
On the same count and under the same terms, the result for `CCCc1cc(C(N)=S)ccn1` reads “inactive”; that for `O=C(O)CCCl`, “inactive”.
Turning to `O=C(O)c1ccccc1OP(=O)(O)O`, the compound was called inactive.
`Cn1cc(S(C)=O)c(=O)c2ccc(F)cc21` (stereo not given): the result was inactive.
On the same count and under the same terms, the result for `O=c1[nH]c(=O)n([C@H]2C[C@H](O)[C@@H](CO)O2)cc1I` reads “inactive”.
Turning to `CC(=O)Nc1ccc(S(N)(=O)=O)cc1`, the outcome was inactive.
In the case of `C=C(C)C(=O)OCCCCCCCC(C)C`, the compound was classed as inactive.
As for `CC(C)(CC(=O)O)C(=O)O`, the call was inactive.
Turning to `CO[C@]12C[C@@H](COC(=O)c3cncc(Br)c3)CN(C)[C@@H]1Cc1cn(C)c3cccc2c13`, the outcome was inactive.
Consider `CC(=O)CC(C)C`, for which the result was inactive.
As for `O=[N+]([O-])c1ccc(F)cc1F`, the call was inactive.
As to `Nc1c[n+](N2CCOCC2)no1`, the result was inactive.
The same measure, in the same setting: the entry for `CC/C=C\CCOC(C)=O` is “inactive”; for `COC(=O)NN` it is “inactive”; for `C1CN(CCOCCN2CCOCC2)CCO1` it is “inactive”.
The same measure, in the same setting: the result for `C[C@H]1C[C@@H](O)CC(C)(C)C1` reads “inactive”.
In the case of `C=CCCCCCCCCC=O`, the compound was classed as inactive.
In the case of `CCCCCCCCCCCCN(CCCCCCCCCCCC)CCCCCCCCCCCC`, the compound was called inactive.
In the case of `ClC(Cl)(Br)Br`, the outcome was inactive.
Regarding `N=C(N)c1ccc2cc(OC(=O)c3ccc(N=C(N)N)cc3)ccc2c1`, the outcome was inactive.
Consider `CCCCCCCCCCCCCCCCC`, for which the call was inactive.
In the case of `CCOC(=O)c1c(C)n(C)c2ccc(O)cc12`, the call was inactive.
Regarding `Cc1cc2c(cc1S(N)(=O)=O)S(=O)(=O)CCC2`, the compound was classed as inactive.
As to `CCCCCCCCCCCC`, the call was inactive.
Turning to `CC(C)NC(=O)NC(C)C`, the compound was called inactive.

A further test in a line: qHTS assay to identify small molecule agonists of the endoplasmic reticulum stress response signaling pathway - cell viability counter screen (AID 1159517). Also: nearly all actives have a fitted effect of over 50% in size. The conditions noted are these: ESRE-bla HeLa viability, CellTiter-Glo luminescence, 5 h; series mostly up to 61 µM. The procedure, abridged:
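In parallel with the ESRE reporter read, cytotoxicity was scored by CellTiter-Glo luminescence (30 min, room temperature) on HeLa ESRE-bla cells dosed for 5 hr.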
For orientation: qHTS replaces the single test concentration by a dilution series.
Regarding `CS(=O)(=O)O`, the outcome was inactive.
In the case of `CCOC(C)(C)C`, the outcome was inactive.
Regarding `O=Cc1cccc([N+](=O)[O-])c1`, the result was inactive.
For the compound `N=C(N)c1ccc(OCCCOc2ccc(C(=N)N)cc2)cc1`, the result was inactive.
Turning to `NC(=O)COCCN1CCN(C(c2ccccc2)c2ccc(Cl)cc2)CC1` (stereo not given), the compound was called inactive.
Turning to `C/C=C(\C)C#N`, the compound was called inactive.
Consider `CCCCCCOC(=O)CCCCC(=O)OCCCCCC`, for which the compound was classed as inactive.
As for `C[C@@H]1CCN(C(=O)[C@H](CCCN=C(N)N)NS(=O)(=O)c2cccc3c2NC[C@H](C)C3)[C@@H](C(=O)O)C1`, the outcome was inactive.
With `CCc1nccnc1CC`, the call was inactive.
`COC(C)(C)CCCC(C)CC=O` (stereo not given): the outcome was inactive.
For the compound `CCCc1cc(C(N)=S)ccn1`, the compound was classed as inactive.
In the case of `O=C(O)CCCl`, the call was inactive.
Take `O=C(O)c1ccccc1OP(=O)(O)O`: the call was inactive.
In the case of `Cn1cc(S(C)=O)c(=O)c2ccc(F)cc21` (stereo not given), the compound was classed as inactive.
Still for that read-out and setting: the entry for `O=c1[nH]c(=O)n([C@H]2C[C@H](O)[C@@H](CO)O2)cc1I` is “inactive”.
Same read-out and setting: the result for `CC(=O)Nc1ccc(S(N)(=O)=O)cc1` reads “inactive”; that for `C=C(C)C(=O)OCCCCCCCC(C)C`, “inactive”.
For `CC(C)(CC(=O)O)C(=O)O`, the compound was called inactive.
For the compound `CO[C@]12C[C@@H](COC(=O)c3cncc(Br)c3)CN(C)[C@@H]1Cc1cn(C)c3cccc2c13`, the result was inactive.
`CC(=O)CC(C)C`: the outcome was inactive.
In the case of `O=[N+]([O-])c1ccc(F)cc1F`, the compound was called inactive.
The same measure, in the same setting: the result for `Nc1c[n+](N2CCOCC2)no1` reads “inactive”; that for `CC/C=C\CCOC(C)=O`, “inactive”.
As for `COC(=O)NN`, the compound was called inactive.
`C1CN(CCOCCN2CCOCC2)CCO1`: the call was inactive.
Turning to `C[C@H]1C[C@@H](O)CC(C)(C)C1`, the compound was classed as inactive.
The same measure, in the same setting: the entry for `C=CCCCCCCCCC=O` is “inactive”.
For `CCCCCCCCCCCCN(CCCCCCCCCCCC)CCCCCCCCCCCC`, the outcome was inactive.
With `ClC(Cl)(Br)Br`, the call was inactive.
Take `N=C(N)c1ccc2cc(OC(=O)c3ccc(N=C(N)N)cc3)ccc2c1`: the call was inactive.
In the case of `CCCCCCCCCCCCCCCCC`, the outcome was inactive.
Consider `CCOC(=O)c1c(C)n(C)c2ccc(O)cc12`, for which the call was inactive.
Still for that read-out and setting: the entry for `Cc1cc2c(cc1S(N)(=O)=O)S(=O)(=O)CCC2` is “inactive”; for `CCCCCCCCCCCC` it is “inactive”.
For `CC(C)NC(=O)NC(C)C`, the compound was classed as inactive.
